High-throughput results (PubChem BioAssay)
This is one part of a sample in which hits are shown more often than they occur.
Glioma ERSR ind: qHTS for Inducers of the Endoplasmic Reticulum Stress Response (ERSR) in Human Glioma: qHTS; 0.02% of 420,000 active; U87-MG GRP78 promoter luciferase reporter, 16 h; Potency, µM, inactives show top-dose activation, hits mostly activators; further: series mostly up to about 76 µM; % of control where 0% means no effect; nearly all actives have a fitted effect of over 35% in size
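Stably transfected U87-MG glioma cells carrying a GRP78-based luciferase sensor; 16 h compound incubation. Luminescence end-point read 10 min after Bright-Glo addition at room temperature.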
G9a inh: qHTS Assay for Inhibitors of Histone Lysine Methyltransferase G9a | G9a H3K9 monomethylation, AlphaScreen, 2 h | Histone-lysine N-methyltransferase EHMT2 (Homo sapiens), Q96KQ7 | 8.8% of 350,000 active | Potency, µM (titrated, usually from 102 µM), without a hit: top-dose activity, negative = inhibition, most hits filed as inhibitors; further: on the % scale 0 is the no-effect control and ±100 the full control effect; nearly all actives have a fitted effect of over 75% in size
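Step 1: enzyme (final 20 nM) with compound, 15 min RT. Step 2: substrate peptide 500 nM and SAM 20 uM, 2 h RT. Step 3: anti-H3K9me1 antibody and AlphaScreen beads, 10 min, then plate read.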
Sfp inh: qHTS Assay for Inhibitors of Bacillus subtilis Sfp phosphopantetheinyl transferase (PPTase); 4'-phosphopantetheinyl transferase ffp (Bacillus subtilis), Q9F4F7; Biochemical Sfp PPTase activity, qHTS; Potency, µM, inactives show largest response in the series, negative = inhibition, hits mostly inhibitors; 3.5% of 310,000 active; AID 1490, 2009;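 further: the enzyme is Sfp with the accession as filed and its product quenches rhodamine fluorescence; 0% = enzyme reaction without inhibitor and -100% = no enzyme wells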
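Fluorescence-quenching assay with 15 nM Sfp, 5 uM rhodamine-CoA and 12.5 uM BHQ-2-labelled ybbR peptide in pH 7.6 Hepes/MgCl2 buffer. Enzyme was pre-incubated with compound for 15 min at room temperature. Rate was taken from the 30-min fluorescence change (525/598 nm).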
ALOX12 inh: Primary qHTS assay for inhibitors of human arachidonate 12S-lipoxygenase (ALOX12): Round 2; Potency, µM (titrated, usually from 108 µM), without a hit: at the highest dose activity change, negative = inhibition, most hits filed as inhibitors; purified 12hLO, xylenol orange hydroperoxide absorbance; Polyunsaturated fatty acid lipoxygenase ALOX12 (Homo sapiens), P18054; 1.1% of 580,000 active; AID 1671190, 2021; further: on the % scale 0 is the no-effect control and ±100 the full control effect
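Purified human 12hLO (150 nM final) in 25 mM Hepes, 0.01% Triton X-100, pH 7.0 was preincubated 15 min at room temperature with compound. Then 40 uM arachidonic acid was added, 30 min. Hydroperoxide was read by Fe-XO absorbance ratio 573/405 nm.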
VDR inhibitor: Inhibitors of the vitamin D receptor (VDR): qHTS; Vitamin D3 receptor (Homo sapiens), P11473; VDR-SRC2-3 peptide fluorescence polarization, 2 h; Potency, µM, for the others: max response, negative = inhibition, most hits filed as inhibitors; 0.93% of 400,000 active; AID 504847, 2011; further: on the % scale 0 is the no-effect control and ±100 the full control effect
Target sequence (P11473 whole entry, looked up): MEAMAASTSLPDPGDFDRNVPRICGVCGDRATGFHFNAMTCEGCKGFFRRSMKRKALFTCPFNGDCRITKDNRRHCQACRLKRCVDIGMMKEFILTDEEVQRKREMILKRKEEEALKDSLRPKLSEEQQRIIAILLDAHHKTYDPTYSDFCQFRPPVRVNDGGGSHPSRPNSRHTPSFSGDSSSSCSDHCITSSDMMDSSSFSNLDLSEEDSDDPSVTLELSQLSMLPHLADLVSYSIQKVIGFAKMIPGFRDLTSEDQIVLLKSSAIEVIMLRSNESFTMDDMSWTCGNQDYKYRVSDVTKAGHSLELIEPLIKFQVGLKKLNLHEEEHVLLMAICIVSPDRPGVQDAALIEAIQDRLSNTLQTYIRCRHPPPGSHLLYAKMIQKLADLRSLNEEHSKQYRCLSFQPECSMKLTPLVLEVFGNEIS
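VDR–SRC2-3 interaction, FP format. Cmpds 23 nl via pintool, brief spin, 2 h ambient incubation.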
* marks the source's active call; other numbers are inactive results; ? = inconclusive; . = no result shown; ! = a repeat was not active; [ ] = another dose, or the depositor's remark. The call rests on the fitted dose curve; in most records, active means well fitted curve in the direction sought with a large enough effect; inconclusive means small, poorly fitted or top-dose-only effect, or another doubt; inactive means no such curve, though single readings can be large; an effect the other way counts as inactive or inconclusive. Potency means the concentration at half of the fitted maximal effect.

SMILES	Glioma ERSR ind	G9a inh	Sfp inh	ALOX12 inh	VDR inhibitor
O=c1[nH]cc(N(CCCl)CCCl)c(=O)[nH]1	4%	?	?	.	18µM*
COC12C(COC(N)=O)C3=C(C(=O)C(C)=C(N)C3=O)N1CC1C2N1C (stereo not drawn)	-4%	50µM*	-11%	31%	-10%
O=[N+]([O-])c1ccc(-c2ccc(C=Nc3cccc4ccccc34)o2)cc1	2%	6.3µM*	9%	-7%	14%
O=S(=O)(NC[C@H]1C[C@@H]2CCN1C[C@@H]2CN1CCN(c2ncccn2)CC1)c1ccccc1	.	.	.	9%	.
CC(C)(C)c1ccc(-c2n[nH]c(=S)n2CCCN2CCOCC2)cc1	-1%	6.3µM*	3%	?	12%
COC(=O)C1=Nc2ccccc2/C1=C\c1c(O)n(-c2ccc(OC)cc2)c(=O)[nH]c1=O	-3%	9%[12.7 µM]	50µM*	?	?
CC(=O)c1ccc(NC(=O)NC[C@H]2C[C@@H]3CCN2C[C@@H]3CN2CCSCC2)cc1	.	.	.	-26%[176 µM]	.
O=C1NC(=O)N(c2ccc3c(c2)OCO3)C(=O)/C1=C\c1ccsc1	-1%	.	35µM*	?	?
COC(=O)Cn1cc(/C=C2\C(=O)NC(=O)N(c3ccc(OC)cc3)C2=O)c2ccccc21	0%	28%[0.501 µM]	-23%	12%	-9%
CC1CCN(C[C@H]2CN3CC[C@H]2C[C@@H]3CNC(=O)c2ccc3c(c2)OCO3)CC1	.	.	.	75%[176 µM]	.
Cc1ccc(/C=C2/C(=O)NC(=O)N(CCc3ccc(F)cc3)C2=O)o1	-2%	34%[0.501 µM]	56µM*	?	73%
CN(C)c1ccc(/C=C2/C(=O)NC(=O)N(Cc3ccco3)C2=O)cc1	-3%	?	-19%	-29%	?
Cc1cc(C(=O)N2[C@H]3CC[C@@H]2c2cnc(-c4ccc(F)cc4)nc2C3)n[nH]1	.	.	.	33%	.
O=C(Nc1ccc(=O)n2c1[C@@H]1C[C@@H](CN(S(=O)(=O)c3ccccc3)C1)C2)c1cccnc1	.	.	.	-5%	.
CN1C(=O)C(=Cc2ccc(N3CCCCCC3)cc2)C(=O)N(C)C1=O	1%	.	?	?	3%
CCCNC(=O)C(C)N1CC=C(c2c[nH]c3ccccc23)CC1 (stereo not drawn)	.	.	.	-10%	.
C#C[C@H]1CN2CC[C@H]1C[C@@H]2CNCc1cccc(C#N)c1	.	.	.	94%[176 µM]	.
Nc1cccc(-c2cn(C[C@H]3CC4CCN3C[C@@H]4C(=O)Nc3ccccc3)nn2)c1 (stereo partly drawn)	.	.	.	85%[176 µM]	.
CCOP(=O)(OCC)O/C(=C/Cl)c1ccc(Cl)cc1Cl	-4%	-5%[12.7 µM]	16%	.	3%
COc1cc(OC)c(OC)cc1/C=C1\C(=O)NC(=O)N(Cc2ccccc2)C1=O	-7%	?	-14%	?	-14%
CCCc1cc2c(n1Cc1ccco1)C(C)C1CN(C(=O)c3ccccc3)C(C)(C(=O)OC)C21 (stereo not drawn)	.	.	32µM*	.	.
Cc1cccc(-n2nnnc2C2(NC3CCCCC3)CCCCC2)c1	.	.	.	8%	.
CCC(=NCc1cc(OC)cc(OC)c1)c1c(O)n(C)c(=O)n(C)c1=O	-4%	-28%[59 µM]	50µM*	22%	1%
CC(O)C1C=CC=CC(=O)OC2CC3OC4C5OC5(C)CCC4(COC(=O)C4OC4(C)C(O)CO1)C2(C)C31CO1 (stereo not drawn)	-6%	.	.	32µM*	?
O=C1OC(c2ccc([N+](=O)[O-])cc2)=N/C1=C/N1CC2CC(C1)c1cccc(=O)n1C2 (stereo not drawn)	-5%	79µM*	22%	0%	-5%
O=C(c1cccs1)N1[C@H]2CC[C@@H]1c1cnc(-c3ccc(F)cc3)nc1C2	.	.	.	30%	.
O=C1CC(=O)N(c2ccc(Cl)cc2Cl)C(=O)N1	-3%	45µM*	2%	?	-21%
